Manual score data for 28 molecules are collected here from PubChem BioAssay AID623911 (Vanderbilt High Throughput Screening Facility, 2012).

Among all 2,100 compounds or so, about 770 (37%) were called active. The list shows a part of the results. Unmarked numbers belong to inactive results.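 Rule for the calls: active = by-eye trace score of 1 for enhancers or -1 for inhibitors, so actives lie on both sides (some results past the limit were not filed as active); inactive = score 0, or 3 fluorescent, or 4 baseline rise.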

Chain of G protein-activated inward rectifier potassium channel 2 (Homo sapiens) + G protein-activated inward rectifier potassium channel 1 (Homo sapiens) (P48051 whole entry, looked up): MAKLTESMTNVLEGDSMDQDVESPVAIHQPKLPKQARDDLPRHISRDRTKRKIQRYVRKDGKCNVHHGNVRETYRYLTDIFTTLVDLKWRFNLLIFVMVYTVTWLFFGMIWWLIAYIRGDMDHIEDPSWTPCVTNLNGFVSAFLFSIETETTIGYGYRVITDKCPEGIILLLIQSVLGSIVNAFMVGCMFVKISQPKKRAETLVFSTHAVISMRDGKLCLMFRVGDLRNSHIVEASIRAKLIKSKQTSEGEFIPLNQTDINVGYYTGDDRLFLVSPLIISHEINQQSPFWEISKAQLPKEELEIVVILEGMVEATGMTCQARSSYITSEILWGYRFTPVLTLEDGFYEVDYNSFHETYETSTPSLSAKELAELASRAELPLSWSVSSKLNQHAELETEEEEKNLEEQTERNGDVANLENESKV
Chain of G protein-activated inward rectifier potassium channel 2 (Homo sapiens) + G protein-activated inward rectifier potassium channel 1 (Homo sapiens) (P48549 whole entry, looked up): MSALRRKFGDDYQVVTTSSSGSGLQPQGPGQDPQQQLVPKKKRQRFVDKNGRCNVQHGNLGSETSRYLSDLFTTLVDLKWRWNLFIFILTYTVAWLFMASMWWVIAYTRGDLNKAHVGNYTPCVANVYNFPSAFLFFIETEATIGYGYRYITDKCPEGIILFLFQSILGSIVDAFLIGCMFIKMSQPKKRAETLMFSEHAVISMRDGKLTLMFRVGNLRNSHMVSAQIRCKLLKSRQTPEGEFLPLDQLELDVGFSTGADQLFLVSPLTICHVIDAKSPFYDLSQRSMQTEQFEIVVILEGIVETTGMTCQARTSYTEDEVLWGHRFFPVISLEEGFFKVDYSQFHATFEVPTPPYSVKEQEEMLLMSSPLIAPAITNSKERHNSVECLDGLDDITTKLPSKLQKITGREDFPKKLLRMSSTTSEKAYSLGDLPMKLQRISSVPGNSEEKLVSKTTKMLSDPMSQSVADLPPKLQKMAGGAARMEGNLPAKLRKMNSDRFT

The test concerns the target G protein-activated inward rectifier potassium channel 2 (Homo sapiens) + G protein-activated inward rectifier potassium channel 1 (Homo sapiens) (UniProt P48051+P48549). Nature of the test: GIRK1/2 thallium flux modulators, retest, confirmation, cell-based, HEK293 rmGlu8/hGIRK1/2, FluoZin-2 (AID 623911). Conditions: HEK293 rmGlu8/hGIRK1/2, thallium flux FluoZin-2; actives lie on both sides; glutamate co-added at its EC20 level.
`CC1Cc2nc(SCC(=O)Nc3nc4ccccc4s3)n(C)c(=O)c2S1` (stereo not drawn): the manual score is -0.5. Turning to `CC(=O)c1ccc(OC(=O)N(c2ccccc2)c2ccccc2)cc1`, the manual score was 0. The value for `Clc1ccc2[nH]c3c(NCC4CCCO4)ncnc3c2c1` (stereo not drawn) was 0; that for `C=CCN(CC=C)C(=S)NC(=O)c1ccc([N+](=O)[O-])cc1` was 1 (active); that for `CCN(CC)CCn1c(NC(=O)c2ccc(Cl)cc2)nc2ccccc21` was 0. As to `COC(=O)COc1ccc(S(=O)(=O)Nc2ccccc2C(=O)OC)cc1`, the manual score was 0. Regarding `CN1CCN(C(=O)c2sc(=S)n(-c3ccccc3)c2N)CC1`, the manual score is 0. The value for `CCOc1ccc(-c2nc(-c3ccc(OC)cc3)no2)cc1OCC` was 0; that for `COc1ccc(C(=O)NC(=S)NNC(=O)CCc2ccccc2)cc1` was 1 (active).

Take `O=C(NC1CC1)c1ccc(CSCc2cccc(F)c2)o1`: the manual score is 0. For `COC(=O)C1=C(C)NC(=O)/C1=C\c1ccco1`, the manual score was 0. In the case of `O=C(COc1ccc(Cl)cc1Cl)NNC(=S)Nc1ccc(F)cc1`, the manual score was 0.

Take `COC(=O)c1ccc2c(=O)n(CC3CCCO3)c(=S)[nH]c2c1` (stereo not drawn): the manual score was 0. `COc1cccc(CNc2nc3ccccc3n2CCN2CCCCC2)c1OC`: the manual score is -1 (active). As for `Cc1ccccc1C(=O)Nc1ccc2nc3n(c(=O)c2c1)CCC3`, the manual score is 0. Then `COc1ccc(NC(=O)CSc2nc3ccccc3c(=O)n2CCCN2CCCCC2)c(OC)c1`, with -1 (active); and `CN(C)c1nc(OCCNC(=O)COc2ccc(Cl)cc2Cl)nc(N2CCOCC2)n1`, with -1 (active); and `CCOC(=O)C1=C(c2ccccc2)NC(SC)=C(C#N)C1c1ccco1` (stereo not drawn), with 0. Take `COC(=O)c1ccc(CSc2ccc3nnc(-c4ccccc4)n3n2)o1`: the manual score was -1 (active).

Regarding `CCOC(=O)C1=C(CC)Nc2ccccc2N=C1NC(=O)Nc1ccc(Cl)c(Cl)c1`, the manual score was 1 (active). Take `Cc1ccc(N(C(=O)CCC(=O)Nc2cc(C)on2)C(C(=O)NC2CCCC2)c2cccs2)cc1` (stereo not drawn): the manual score was -1 (active).

`CC(C)CCOP(=O)(c1ccc(N(C)C)cc1)C(O)c1ccccn1` (stereo not drawn): the manual score is 0.

For the molecule `CCCC(=O)n1nc(-c2ccccc2)nc1N`, the manual score is 0. With `CCOc1ccc(NC(=O)Nc2cc(C)ccc2OC)cc1`, the manual score is 1 (active).

Turning to `CCCCOc1ccc(C(=O)NNC(=S)NC(=O)CC)cc1`, the manual score is 1 (active).

Regarding `CCc1cc2c(=O)n(CC)c(SC(C)C(=O)Nc3c(C)n(C)n(-c4ccccc4)c3=O)nc2s1` (stereo not drawn), the manual score is 0. Regarding `CCc1cc(C(N)=O)c(NC(=O)c2ccc(OC)cc2)s1`, the manual score was 0.

Consider `C/C(=N\NC(=S)NCCc1ccccc1)c1ccc(C)cc1`, for which the manual score is 0.
